Counter-ions that a name gives are not always drawn.
Legend:
Experiment in all cases: phenotypically active (imaging signature differs from DMSO and reproducible) at any of 0.3-9 uM (binary (1 = active, 0 = inactive)); higher = active
Details in all cases: treatment time: 24 h
[1] = system: A549-ACTB-RAB5A
Procedure, shortened: (§1)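 Live-cell features were measured per well and normalised to solvent control wells after fifteen gene-edited A549, HepG2 and WPMY1 reporter lines had been treated for 24 h at 0.3, 1, 3 or 9 µM in four wells each. A condition was deviating when ≥3 of 4 wells sat beyond the 95th percentile of control Euclidean distances. It was reproducible when the median replicate Pearson correlation exceeded the 95th percentile of non-replicates. Phenotypic activity demanded both.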

[2] = system: A549-CANX-COX4
Procedure, shortened: as §1

[3] = system: A549-GM130-SQSTM1
Procedure, shortened: as §1

[4] = system: A549-TP53BP1-CLTA
Procedure, shortened: as §1

[5] = system: A549-TUBA1B-RELA
Procedure, shortened: as §1

[6] = system: HepG2-ACTB-RAB5A
Procedure, shortened: as §1

[7] = system: HepG2-CANX-COX4
Procedure, shortened: as §1

[8] = system: HepG2-GM130-SQSTM1
Procedure, shortened: as §1

[9] = system: HepG2-TP53BP1-CLTA
Procedure, shortened: as §1

[10] = system: HepG2-TUBA1B-RELA
Procedure, shortened: as §1

[11] = system: WPMY1-ACTB-RAB5A
Procedure, shortened: as §1

[12] = system: WPMY1-CANX-COX4
Procedure, shortened: as §1

[13] = system: WPMY1-GM130-SQSTM1
Procedure, shortened: as §1

[14] = system: WPMY1-TP53BP1-CLTA
Procedure, shortened: as §1

[15] = system: WPMY1-TUBA1B-RELA
Procedure, shortened: as §1

Measured: phenotypically active

COc1ccc(C(=O)Nc2sc3c(c2C(N)=O)CCCC3)cc1OC
inactive: [1] 0 | [2] 0 | [3] 0 | [4] 0 | [5] 0 | [6] 0 | [7] 0 | [8] 0 | [9] 0 | [10] 0 | [11] 0 | [12] 0 | [13] 0 | [14] 0 | [15] 0

C[C@H](Cc1cc2c(c(C(N)=O)c1)N(CCCO)CC2)NCCOc1ccccc1OCC(F)(F)F [silodosin]
inactive: [1] 0 | [2] 0 | [3] 0 | [4] 0 | [5] 0 | [6] 0 | [7] 0 | [8] 0 | [9] 0 | [10] 0 | [11] 0 | [12] 0 | [13] 0 | [14] 0 | [15] 0

NS(=O)(=O)c1cc(Cl)c(Cl)c(S(N)(=O)=O)c1 [diclofenamide]
inactive: [1] 0 | [2] 0 | [3] 0 | [4] 0 | [5] 0 | [6] 0 | [7] 0 | [8] 0 | [9] 0 | [10] 0 | [11] 0 | [12] 0 | [13] 0 | [14] 0 | [15] 0

C/C=C1/[C@H]2C=C(C)C[C@]1(N)c1ccc(=O)[nH]c1C2 [Huperzine A]
inactive: [1] 0 | [2] 0 | [3] 0 | [4] 0 | [5] 0 | [6] 0 | [7] 0 | [8] 0 | [9] 0 | [10] 0 | [11] 0 | [12] 0 | [13] 0 | [14] 0 | [15] 0

COc1cc(O)c2c(c1C1CCCN1)OC(c1ccc(O)cc1)CC2 (stereo not given) [Vochysine (4 dia/énantio)]
inactive: [1] 0 | [2] 0 | [3] 0 | [4] 0 | [5] 0 | [6] 0 | [7] 0 | [8] 0 | [9] 0 | [10] 0 | [11] 0 | [12] 0 | [13] 0 | [14] 0 | [15] 0

COc1ccc2cc(CCC(C)=O)ccc2c1 [nabumetone]
inactive: [1] 0 | [2] 0 | [3] 0 | [4] 0 | [5] 0 | [6] 0 | [7] 0 | [8] 0 | [9] 0 | [10] 0 | [11] 0 | [12] 0 | [13] 0 | [14] 0 | [15] 0

CN1C(=O)CC[C@H]1c1cccnc1 [(-)-Cotinine]
inactive: [1] 0 | [2] 0 | [3] 0 | [4] 0 | [5] 0 | [6] 0 | [7] 0 | [8] 0 | [9] 0 | [10] 0 | [11] 0 | [12] 0 | [13] 0 | [14] 0 | [15] 0

O=C1NC(=O)/C(=C\c2cccc(C(F)(F)F)c2)S1
inactive: [1] 0 | [2] 0 | [3] 0 | [4] 0 | [5] 0 | [6] 0 | [7] 0 | [8] 0 | [9] 0 | [10] 0 | [11] 0 | [12] 0 | [13] 0 | [14] 0 | [15] 0

CC1CCC(C(C)C)C(O)C1 [L-menthol]
inactive: [1] 0 | [2] 0 | [3] 0 | [4] 0 | [5] 0 | [6] 0 | [7] 0 | [8] 0 | [9] 0 | [10] 0 | [11] 0 | [12] 0 | [13] 0 | [14] 0 | [15] 0

O=C(/C=C\c1ccc(O)c(O)c1)O[C@H]1C[C@](OC(=O)/C=C/c2ccc(O)c(O)c2)(C(=O)O)C[C@H](O)[C@H]1O [Cynarin]
inactive: [1] 0 | [2] 0 | [3] 0 | [4] 0 | [5] 0 | [6] 0 | [7] 0 | [8] 0 | [9] 0 | [10] 0 | [11] 0 | [12] 0 | [13] 0 | [14] 0 | [15] 0

O=C1N[C@@H]2[C@@H](O)[C@@H](O)[C@H](O)[C@@H](CO)N2C1=O [Kifunensine]
inactive: [1] 0 | [2] 0 | [3] 0 | [4] 0 | [5] 0 | [6] 0 | [7] 0 | [8] 0 | [9] 0 | [10] 0 | [11] 0 | [12] 0 | [13] 0 | [14] 0 | [15] 0

N#Cc1ccc(C(c2ccc(C#N)cc2)n2cncn2)cc1 [Letrozole]
inactive: [1] 0 | [2] 0 | [3] 0 | [4] 0 | [5] 0 | [6] 0 | [7] 0 | [8] 0 | [9] 0 | [10] 0 | [11] 0 | [12] 0 | [13] 0 | [14] 0 | [15] 0

COc1ncc2cc(C(=O)Nc3cc(C(=O)NCc4cccc(Cl)c4)ccc3Cl)c(=O)[nH]c2n1
inactive: [1] 0 | [2] 0 | [3] 0 | [4] 0 | [5] 0 | [6] 0 | [7] 0 | [8] 0 | [9] 0 | [10] 0 | [11] 0 | [12] 0 | [13] 0 | [14] 0 | [15] 0

CCC[C@H](N[C@@H](C)C(=O)N1[C@H](C(=O)O)C[C@@H]2CCCC[C@@H]21)C(=O)OCC [perindopril]
inactive: [1] 0 | [2] 0 | [3] 0 | [4] 0 | [5] 0 | [6] 0 | [7] 0 | [8] 0 | [9] 0 | [10] 0 | [11] 0 | [12] 0 | [13] 0 | [14] 0 | [15] 0

CC(C)NCC(O)c1ccc(O)c(O)c1 (stereo not given) [Isoproterenol hydrochloride]
inactive: [1] 0 | [2] 0 | [3] 0 | [4] 0 | [5] 0 | [6] 0 | [7] 0 | [8] 0 | [9] 0 | [10] 0 | [11] 0 | [12] 0 | [13] 0 | [14] 0 | [15] 0

CC[N+](CC)(CCNC(=O)C(=O)NCC[N+](CC)(CC)Cc1ccccc1Cl)Cc1ccccc1Cl [ambenonium]
inactive: [1] 0 | [2] 0 | [3] 0 | [4] 0 | [5] 0 | [6] 0 | [7] 0 | [8] 0 | [9] 0 | [10] 0 | [11] 0 | [12] 0 | [13] 0 | [14] 0 | [15] 0

CSc1ccc(C(=O)c2[nH]c(=O)[nH]c2C)cc1 [Enoximone]
inactive: [1] 0 | [2] 0 | [3] 0 | [4] 0 | [5] 0 | [6] 0 | [7] 0 | [8] 0 | [9] 0 | [10] 0 | [11] 0 | [12] 0 | [13] 0 | [14] 0 | [15] 0

Cc1ccccc1C(OCCN(C)C)c1ccccc1 (stereo not given) [orphenadrine]
inactive: [1] 0 | [2] 0 | [3] 0 | [4] 0 | [5] 0 | [6] 0 | [7] 0 | [8] 0 | [9] 0 | [10] 0 | [11] 0 | [12] 0 | [13] 0 | [14] 0 | [15] 0

Cc1n[nH]c(=O)[nH]c1=O [Azathymine, 6]
inactive: [1] 0 | [2] 0 | [3] 0 | [4] 0 | [5] 0 | [6] 0 | [7] 0 | [8] 0 | [9] 0 | [10] 0 | [11] 0 | [12] 0 | [13] 0 | [14] 0 | [15] 0

CCN(CC)C(C)CN1c2ccccc2Sc2ccccc21 (stereo not given) [profenamine]
inactive: [1] 0 | [2] 0 | [3] 0 | [4] 0 | [5] 0 | [6] 0 | [7] 0 | [8] 0 | [9] 0 | [10] 0 | [11] 0 | [12] 0 | [13] 0 | [14] 0 | [15] 0

CCOCCn1c(N2CCCN(C)CC2)nc2ccccc21 [emedastine]
inactive: [1] 0 | [2] 0 | [3] 0 | [4] 0 | [5] 0 | [6] 0 | [7] 0 | [8] 0 | [9] 0 | [10] 0 | [11] 0 | [12] 0 | [13] 0 | [14] 0 | [15] 0

O=C(O)c1c(Sc2ccccc2)c2cc(Cl)ccc2n1Cc1ccc(Cl)cc1
inactive: [1] 0 | [2] 0 | [3] 0 | [4] 0 | [5] 0 | [6] 0 | [7] 0 | [8] 0 | [9] 0 | [10] 0 | [11] 0 | [12] 0 | [13] 0 | [14] 0 | [15] 0

COc1ccc([C@@H]2CNC(=O)C2)cc1OC1CCCC1 [(R)-(-)-Rolipram]
inactive: [1] 0 | [2] 0 | [3] 0 | [4] 0 | [5] 0 | [6] 0 | [7] 0 | [8] 0 | [9] 0 | [10] 0 | [11] 0 | [12] 0 | [13] 0 | [14] 0 | [15] 0

COc1ccc(C2=N[C@H](c3ccc(Cl)cc3)[C@H](c3ccc(Cl)cc3)N2C(=O)N2CCNC(=O)C2)c(OC(C)C)c1 [Nutlin-3]
inactive: [1] 0 | [2] 0 | [3] 0 | [4] 0 | [5] 0 | [6] 0 | [7] 0 | [8] 0 | [9] 0 | [10] 0 | [11] 0 | [12] 0 | [13] 0 | [14] 0 | [15] 0

— the supplement of paper PMC7411054
